# In PubChem BioAssay (NCI):
# Values joined by “and” are separate entries in the source; they are usually repeats but may differ in a detail not shown here. Identical values can stand only once. About 79,000 compounds went through this panel and 15% of them were active in at least one assay; those are over-represented in the sample as a whole. Unmarked numbers belong to inactive results. Active and inactive are the calls of the source. Cut-off read from the data, not from the text of the source: active = growth inhibition above about 70%; inactive = the rest.
# Assays:
# [1] = NCI Yeast Anticancer Drug Screen. Data for the rad50 strain (AID 155);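 note: 0% = growth of vehicle-only cultures of the same strain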; conditions: S. cerevisiae rad50 strain growth inhibition, hits give high values; at 50.0 µM unless noted
# Method in brief: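 Cells are treated with compound, grown, and their growth is then scored against vehicle-only cultures of the same repair-deficient yeast strain.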
# [2] = NCI Yeast Anticancer Drug Screen. Data for the mec2-1 strain (AID 157); conditions: S. cerevisiae mec2-1 strain, hits give high values; at 50.0 µM unless noted
# Method in brief: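 Compounds were applied to mec2-1 yeast cells. Their growth was then compared with that of vehicle-treated cultures to give growth inhibition.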
# [3] = NCI Yeast Anticancer Drug Screen. Data for the sgs1 mgt1 strain (AID 161);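 note: 0% = growth of cultures given vehicle only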; conditions: S. cerevisiae sgs1 mgt1 strain, hits give high values; at 50.0 µM unless noted
# Method in brief: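 Growth of a repair-deficient yeast mutant was monitored after compound treatment and expressed as inhibition relative to vehicle-treated cultures.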
# [4] = NCI Yeast Anticancer Drug Screen. Data for the cln2 rad14 strain (AID 165);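 note: 0% = growth equal to vehicle treated cultures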; conditions: S. cerevisiae cln2 rad14 strain, hits give high values; at 50.0 µM unless noted
# Method in brief: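 Strain: cln2 rad14 yeast, altered in cell cycle control and DNA damage repair. Read-out: growth inhibition vs vehicle.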
# [5] = NCI Yeast Anticancer Drug Screen. Data for the bub3 strain (AID 167); conditions: S. cerevisiae bub3 mutant strain, hits give high values; at 50.0 µM unless noted
# Method in brief: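 Part of a panel of yeast mutants defective in DNA damage repair or cell cycle regulation. Each strain is grown with compound, and inhibition is calculated relative to solvent-treated cultures.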
# [6] = NCI Yeast Anticancer Drug Screen. Data for the mlh1 rad18 strain (AID 175); conditions: S. cerevisiae mlh1 rad18 strain growth inhibition, hits give high values; at 50.0 µM unless noted
# Method in brief: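 A repair-deficient yeast strain is exposed to test compound, and growth is scored relative to vehicle-treated controls.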
SMILES,growth inhibition [1],growth inhibition [2],growth inhibition [3],growth inhibition [4],growth inhibition [5],growth inhibition [6]
CC(C)CN(CC(C)C)C(=O)c1ccccc1,2.3%,8.2%,1.1%,8.85%,4.9%,2.4%
O=S1(=O)OCCOS(=O)(=O)C1(Br)Cc1ccccc1,-67.7%,-40.6%,-37.5%,-40.4%,-63.8%,-24.2%
Cc1[nH]c(=O)cc2c1[nH]c1ccccc12,-0.4%,-6.7%,-0.15%,-44.2%,1.3%,-1.05%
CN(C)CC1(C)CC/C(=C\c2ccc3c(c2)OCO3)C1=O (stereo not drawn),58.4%,30.4%,45%,51.9%,29.9%,56%
O=C(O)CSCC(=O)Nc1ccccc1Cl,-11.6%,-10.3%,14.6%,6.05%,4.3%,-0.35%
CCc1cccc(C(C)C)c1NC(=O)C(=O)Nn1c(=S)[nH]c2ccccc2c1=O,-7.15%,-23.1%,-10.2%,2.75%,-17.2%,-12.6%
COc1ccc(C=C(C(=O)O)C(=O)O)cc1,30.1%,-11.6%,-8.15%,17.8%,22%,29.6%
COC(=O)C1Cc2c([nH]c3ccccc23)C=N1 (stereo not drawn),65.3%,31.2%,55%,45.5%,14.8%,62.6%
CCOC(=O)/C=C1\SC(C)(C)C1NC(=O)OCc1ccccc1 (stereo not drawn),-73.2%,-30.5%,-6.15%,-18.1%,-0.2%,-15%
CC(O)c1cccc(NC(=O)NC2CCCCC2)c1 (stereo not drawn),-2.55%,28.1%,10.8%,-6.1%,29.4%,27.8%
Cc1ccc(O)c(C=NCCN=Cc2cc(C)ccc2O)c1.[Cu+2],1.9%,5.25%,6.15%,8.45%,-20.6%,13.3%
CN[C@@H]1[C@H](O)[C@H](NC)[C@H]2O[C@@]3(O)C(=O)C[C@@H](C)O[C@H]3O[C@@H]2[C@H]1O,7.35%,-23.1%,-21.9%,7.45%,-12.6%,-9.1%
CC(=O)OCC1OC(n2c(-c3ccc(C)cc3)cc(-c3ccco3)c(C#N)c2=O)C(OC(C)=O)C(OC(C)=O)C1OC(C)=O (stereo not drawn),10.6% and -5.75%,10.6% and -5.75%,20.6% and 4.95%,13.5% and -16.8%,27.4% and -4.4%,14.4% and 9.7%
CCCCN(CCCC)CC(=O)NC(=O)c1ccccc1,-9.55%,-5.55%,3.35%,-38.5%,10.8%,-14.3%
Nc1ccc(Cc2cc([N+](=O)[O-])cc([N+](=O)[O-])c2)cc1,3.15%,-1.75%,11.4%,-42%,15.3%,-29.8%
CCCOC(=O)c1ccc(O)cc1.[Cu+2],5%,-13.3%,-14%,-34.4%,-3.05%,12.7%
C=C1CC2CC[C@@]34C[C@@H]5O[C@@H]6C(O[C@H]7CC[C@H](CC(=O)OC8[C@@H](C)C9OC%10C[C@]%11(C[C@@H]%12O[C@@]%13(C[C@@H](C)[C@@H]%12O%11)C[C@H](C)[C@@H]%11OC%12CC(C(O)CO)OC%12C[C@@H]%11O%13)OC%10CC9O[C@H]8C[C@H]8O[C@@H](CC[C@@H]1O2)C[C@@H](C)C8=C)O[C@@H]7[C@@H]6O3)C5O4 (stereo partly drawn),79.8% (active),74.6% (active),76.5% (active),69.8%,83.2% (active),78.5% (active)
CCCCC(C)(C)SCCC(=O)O,11.2%,-7.25%,14.9%,10.9%,5.6%,-5.35%
COc1ccc(OC)c(NC(=O)CCCC(=O)C(C#N)c2ccc(CC#N)cc2)c1 (stereo not drawn),-15.8%,-17.6%,-34.5%,-40.8%,3.1%,-25.6%

SMILES,growth inhibition [1],growth inhibition [2],growth inhibition [3],growth inhibition [4],growth inhibition [5],growth inhibition [6]
C=C1C(=O)OC2/C=C(\C)C(O)CCC(C)(O)CC(OC(=O)/C(C)=C/C)C12 (stereo not drawn),2.35%,-5.45%,-3.1%,17.4%,3.7%,-1.9%
O=C(O)C1Cc2c([nH]c3ccccc23)CN1 (stereo not drawn),8.45%,-10.9%,11.6%,2.25%,24.1%,9.25%
Cc1ccc(C(CC(=O)C(C)(C)CN2CCCCC2)SCCS(=O)(=O)O)cc1 (stereo not drawn),7.5%,-7.95%,11.1%,9.4%,4.3%,20%
O=C(CCCl)Nc1ccc(C(=O)CCc2cccc(NC(=O)CCCl)c2)cc1,28.9%,2.65%,7.75%,22.5%,-0.65%,6.3%
CC12OC3(C)C4CC1C1(C)OC4(C)C3C(O)C21 (stereo not drawn),-0.8%,4.8%,-3.7%,-16.6%,-6.5%,10.3%
O=C1NC(N2CCOCC2)=N/C1=C\c1ccc(Cl)cc1,1.75%,3.6%,4.9%,-6.25%,-11.1%,-29.9%
O=C(O)C1CCc2ccccc21 (stereo not drawn),-15.8%,-46.5%,-15.2%,-12.2%,-26.6%,-20.1%
CSc1nc2c(nc(N)n2C2OCC(O)C(O)C2O)c(=O)n1C (stereo not drawn),12.1%,14.1%,22.6%,32.6%,17.9%,32.2%
CCOC(=O)NC(=S)c1ccc[nH]1,-10.7%,-42.2%,0.2%,4.6%,-36.8%,-20.2%
COc1ccc(C(=O)CCC2(C)OCCO2)cc1OC,27.3%,5.8%,18.9%,8.4%,21.9%,17.5%
C=CCC(O)CCCCC (stereo not drawn),-0.4%,-22.8%,15.8%,20.7%,-11.3%,-23.4%
CCCOC(=O)c1ccc([N+](=O)[O-])cc1,16.4%,4.2%,14.2%,8.75%,-16.7%,-23.1%
O=C(O)/C=C/c1cccc(F)c1,-16.6%,-12.2%,-4.9%,-15.9%,-17%,10.2%
CN=c1ss/c(=N\C(=S)N(C)C)n1C1CCCCC1,-9.6%,-0.55%,14%,13.1%,0%,21.2%
Cc1cccc(-c2cc3ccccc3c(Cl)n2)n1,-4%,-23.1%,10.8%,-0.6%,7.6%,7.7%
Cc1cc[n+]2cc(-c3ccc(/C=N/N=C(N)N)cc3)n(C)c2c1,22.9%,33.9%,18.7%,28.9%,-8.75%,29.9%
O=C1C2CCC2C(=O)N1c1ccc2ccccc2c1 (stereo not drawn),-38.5%,-1%,0.35%,-17.9%,12.6%,6.75%
OC(c1ccc(OCc2ccccc2)cc1)c1ccccn1 (stereo not drawn),-1.15%,-0.65%,-4.45%,-16.4%,-5.7%,-0.3%
CC(C)OC(=O)CC1NS(=O)(=O)c2ccccc21 (stereo not drawn),3.9%,1%,-9.7%,24.6%,-16.6%,20.6%
